Shown is part of a subset that was picked to be rich in hits.
HIV RNase H inh-1 = inhibitors of HIV-1 reverse transcriptase RNase H; RT-RNase H RNA/DNA duplex cleavage, fluorescence; inhibition, % at 10 µM; 65,000 compounds, 1.9% hits; P04585; in the data active means inhibition above about 50%
HIV RNase H inh-2 = confirmation of HIV-1 reverse transcriptase RNase H inhibitors. shares compounds with HIV RNase H inh-1. 1,000 compounds, 39% hits. Recombinant RT RNase H, fluorescent RNA/DNA duplex cleavage. inhibition, % at 10 µM; in the data active means inhibition above about 48%
Hits are given with their value; i = inactive.

SMILES | HIV RNase H inh-1 | others
OCCn1c(CSc2nnc(-c3ccco3)n2-c2ccccc2)nc2ccc(Cl)cc21 | 80 | HIV RNase H inh-2=i
CC(=O)N1CCN(CCN=CC2=C(O)CC(c3ccc(Cl)cc3)CC2=O)CC1 (configuration not stated) | i
CCN1CCCC1CNC(=O)c1nn(-c2ccc(C)cc2)c(=O)c2c1c1ccccc1n2C (configuration not stated) | i
CN(C)Cc1cc(CCNC(=O)c2ccc(Cl)cc2)ccc1O | i
O=c1cc(CN2CCN(c3ccccc3)CC2)c2c(ccc3ccccc32)o1 | i
CCOC(=O)N1CCC(n2c(SCC(=O)NCc3ccco3)nc3ccsc3c2=O)CC1 | i
c1ccc(Cn2nnc3c(Nc4ccc5c(c4)OCO5)nc(C4CC4)nc32)cc1 | i
CCOC(=O)c1c(NC(=O)CSc2nnnn2C)sc(C)c1-c1ccc(C)cc1 | i
COC(=O)Cc1cc(=O)[nH]c(/N=C(\N)Nc2ccc(C)cc2C)n1 | i
c1ccc(-c2csc(N3CCCCCC3)n2)cc1 | i
COCCn1c(-c2ccc(-c3ccccc3Cl)o2)nc2c1c(=O)[nH]c(=O)n2CC(C)C | 73.0 | HIV RNase H inh-2=72.6
Cc1ccc(OCC(=O)Nc2ccc(O)c(-c3nc4ccccc4o3)c2)cc1 | 70 | HIV RNase H inh-2=i
CCOC(=O)N(c1ccccc1)P1(=S)OCC(C)O1 (configuration not stated) | i
OCCN(Cc1ccccc1)Cc1ccc(F)c(F)c1 | i
COc1ccc(-c2nc3cc(NC(=O)Cc4ccc(OC)c(OC)c4)ccc3o2)cc1 | i
Clc1ccc(-c2nnc3sc(Cc4cccs4)nn23)c(Cl)c1 | i
CCCCOC(=O)C1=C(C)Nc2ncnn2C1c1cc(OC)ccc1OC (configuration not stated) | i
CCOC(=O)c1cccc(NC(=O)CSc2nnc(C3CCCCC3)n2CC)c1 | i
CC1=C(c2ccc(Cl)cc2)[N+](=O)C(C)(C)N1[O-] | i
CC1(c2ccc(Cl)cc2)NC(=O)N(CC(=O)NC(=O)NCc2ccco2)C1=O (configuration not stated) | i
Nc1nc(NC(=O)c2cccc(S(=O)(=O)N3CCCCCC3)c2)nc(-c2ccccc2)n1 | 66 | HIV RNase H inh-2=i
CCOC(=O)CSc1nc2cc(C(=O)NCc3ccco3)ccc2c(=O)n1C1CCCCC1 | 73 | HIV RNase H inh-2=57
COc1ccccc1OCc1ccc(C(=O)Nc2ccncc2)o1 | i
Cc1nn(Cc2ccc(Cl)cc2)c(C)c1NC(=O)C1CC=CCC1C(=O)O (configuration not stated) | i
COC(=O)c1ccc2c(=O)n(CCC3=CCCCC3)c(SCC(=O)N3CCCC3)nc2c1 | i
SMILES | HIV RNase H inh-1 | others
COc1ccc(-c2cc3nc4n(c(=O)c3s2)CCOC4)cc1 | i
COc1ccc(S(=O)(=O)Nc2cccc(NC(C)=O)c2)cc1 | i
Cn1c(C(=O)O)c(CC(=O)NCc2cccnc2)c2ccccc21 | i
COc1cccc(-c2nnc3sc(C4CCCCC4)nn23)c1 | i
COC(=O)c1sc2nc(-c3ccco3)ccc2c1N | 79 | HIV RNase H inh-2=i
CCCCCCNC(=O)c1c(N)n(/N=C/c2ccco2)c2nc3ccccc3nc12 | 71 | HIV RNase H inh-2=88
COC(=O)CN(c1ccc(F)cc1)S(=O)(=O)c1ccccc1 | i
CC(C)OC(=O)CSc1nc2ncccc2[nH]1 | i
Cc1ccsc1C1NC(=O)c2ccccc2N1 (configuration not stated) | i
CCCC(C(=O)NC1CCCCC1)N(CC1CCCO1)C(=O)CNS(=O)(=O)c1ccc(F)cc1 (configuration not stated) | 58 | HIV RNase H inh-2=i
O=C(O)C1Sc2[nH]c(=O)sc2C2c3cc(Cl)ccc3OC(=O)C12 (configuration not stated) | 72 | HIV RNase H inh-2=i
CCOC(=O)c1ccccc1NC1CC(=O)N(c2ccccc2C)C1=O (configuration not stated) | i
Cn1cc(CC(=O)NCCCN2CCCC2=O)c2ccccc21 | i
Cc1noc(C)c1CSc1ccccc1C(=O)Nc1nccs1 | i
O=C(Nc1cccc(F)c1)c1c(F)c(F)c(F)c(F)c1F | i
O=C(/C=N/O)NCCN1CCCCC1 | 71 | HIV RNase H inh-2=i
CCOC(=O)CSC1=C(C#N)C(c2ccc(F)cc2)C(C(C)=O)=C(C)N1 (configuration not stated) | 73.0 | HIV RNase H inh-2=i
N#Cc1c2c(nc(N)c1-c1ccccc1)CCCCC2 | i
Cc1ccc(-c2nnn(CC(=O)N(CC(=O)NC3CCCC3)c3cnc4ccccc4c3)n2)o1 | i
c1ccc(-c2nc3cc(Cc4ccc5oc(-c6ccccn6)nc5c4)ccc3o2)nc1 | i
NC(=O)c1c(NC(=O)CSc2nnc(-c3ccccc3)n2CC2CCCO2)sc2c1CCC2 (configuration not stated) | i
Cc1cc(C)cc(-n2nnc(C(=O)NCc3ccccc3Cl)c2N)c1 | i
CCOC(=O)N1CCC(NC(=O)CSc2cc(=O)n(C)c3ccc(Cl)cc23)CC1 | i
Cn1cccc1C(C(=O)NC1CCCCC1)N(C(=O)Cc1cccs1)c1ccc2c(c1)OCCO2 (configuration not stated) | i
O=C(NCc1cccs1)C1CCC(=O)N1C1CCCCC1 (configuration not stated) | i
SMILES | HIV RNase H inh-1 | others
CSc1nc(NCCOCCO)c2sc3nc(-c4ccco4)c4c(c3c2n1)CCC4 | 70 | HIV RNase H inh-2=i
c1ccc(Oc2ccc(-n3cnnn3)cc2)cc1 | i
COc1ccc(-n2c(=S)[nH]c3cc(C(=O)NCc4ccco4)ccc3c2=O)cc1OC | i
O=C(CSc1nnc(C2CCCCC2)n1Cc1ccccc1)NCc1ccco1 | i
CCOC(=O)C1(CCSC)NC(c2ccco2)C2C(=O)N(C)C(=O)C21 (configuration not stated) | i
CCOC(=O)c1sc(-c2ccccc2)cc1N | i
CC(=O)c1ccc(N2CCN(C(=O)c3cc4c(=O)n(C)c5ccccc5c4n3C)CC2)cc1 | i
Cc1c(NC(=O)OCCNC(=O)Nc2ccccc2)sc(=S)n1C | i
Cc1c(C)[n+](=O)c2c(n1[O-])CCCCC2 | i
COc1ccc(C(c2nnnn2Cc2cccs2)N2CCN(c3ccc(F)cc3)CC2)cc1OC (configuration not stated) | i
Cc1cccc(C)c1NC(=O)CSc1nnc(Cn2nnc(-c3ccccc3)n2)n1-c1ccccc1 | i
O=C(Nc1cccc2ccccc12)c1ccc(Br)o1 | i
C=CCn1c(SCc2c(F)cccc2Cl)nnc1-c1ccco1 | i
COc1cc(OC)c(C2C(C(=O)O)c3ccccc3C(=O)N2C)cc1OC (configuration not stated) | i
CCOc1ccc(-c2nnc(-c3snc(-c4ccc(F)cc4)c3N=CN(C)C)o2)cc1 | i
c1nc(NCCN2CCOCC2)c2sc3nc(N4CCOCC4)c4c(c3c2n1)CCC4 | i
Cc1cccc(N2CCN(C(=O)CCn3c(=S)[nH]c4cc5c(cc4c3=O)OCO5)CC2C)c1 (configuration not stated) | i
CC1(C)Cc2noc(N)c2C(C)(C)N1O | i
COC(=O)c1ccc(CSc2ccc3nnc(-c4ccc(OC)c(OC)c4)n3n2)o1 | i
COC(=O)CN(c1ccccn1)S(=O)(=O)c1ccccc1 | 73 | HIV RNase H inh-2=i
Cc1noc(/C=C/N(C)C)c1S(=O)(=O)N1CCCC(C(=O)NCc2ccccc2Cl)C1 (configuration not stated) | i
CC(NC(=O)Cc1cccs1)C(c1cccs1)N1CCOCC1 (configuration not stated) | i
Cc1ccc2c(c1)C(C)(C)[C@]1(C)NC(=O)CCN21 | i
CCC(C)c1ccc2oc(-c3ccc(NC(=O)c4ncn[nH]4)cc3)nc2c1 (configuration not stated) | 64 | HIV RNase H inh-2=71
